# PAX8 inh HTS: lowers PAX8-driven luciferase in RMG-I cells; RMG-I TPO-luciferase reporter, SteadyGlo, 24 h; inhibition, % at 12.6 µM; 360,000 tested, 1.2% active; AID 652154;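 active = mean replicate inhibition at least 60% with every replicate also reaching 60%; inconclusive = only one of the two criteria is met; inactive = mean below 60% and not all replicates reaching 60%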;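 note: luciferase light reporting Pax8 driven TPO promoter activity; plate controls were median of neutral control wells for no effect and mitoxantrone controls for full effect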
# Shn3 inh set2: inhibitors of Schnurri-3 3'UTR reporter in osteoblasts | 360,000 tested, 0.52% active | AID 588674 | inhibition, % at 12.5 µM | Clone20 osteoblast Shn3 3'UTR firefly luciferase, 24 h;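 active = mean inhibition of at least 75% with every replicate also reaching 75%; inconclusive = mean inhibition at least 75% but some replicate below; inactive = mean inhibition below 75%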;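 note: 0% = median of neutral control wells and 100% = pilot-screen positive control compound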
# EWS-Fli block: blocks EWS/Fli oncoprotein-driven transcription; A673 NR0B1-luciferase reporter, viability-normalised; inhibition, % at 12.6 µM; 350,000 tested, 0.67% active;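 active = mean inhibition of at least 50% after viability correction, with every replicate also passing that limit; inconclusive = mean reaches 50% but only one of two replicates passes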;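 note: firefly luciferase signal divided by Alamar Blue viability fluorescence both relative to DMSO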
# TRPM1 prom inh: MITF TRPM1 promoter inhibition in SK-MEL-5 cells; inhibition, % at 12.5 µM; 330,000 tested, 0.83% active; SK-MEL-5 TRPM1 promoter luciferase, 24 h;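 active = mean inhibition across replicates of 60% or more, whatever share of single replicates reaches that level; inconclusive = some that reach 60%, reason not given; inactive = mean inhibition across replicates below 60%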
# Peg3 prom inh: reduces Peg3 promoter-driven luciferase expression in HeLa; HeLa PEG-Prom luciferase reporter, luminescence, overnight; inhibition, % at 20 µM; 360,000 tested, 1.7% active; AID 588405;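 active = inhibition of at least 50% at 20 µM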
# ABHD5 PLIN5 PPI: inhibitors of human ABHD5-perilipin-5 interaction. Q00G26+Q8WTS1. Split G. princeps luciferase complementation, luminescence, 4 h. inhibition, % at 4 µM. 360,000 tested, 0.78% active;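 active = inhibition above the mean inhibition across every tested compound plus 3 SD, cut at about 22% in these data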;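 note: 0% = DMSO only wells and the 100% control is not disclosed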
# Target sequence (Q00G26 whole entry, looked up): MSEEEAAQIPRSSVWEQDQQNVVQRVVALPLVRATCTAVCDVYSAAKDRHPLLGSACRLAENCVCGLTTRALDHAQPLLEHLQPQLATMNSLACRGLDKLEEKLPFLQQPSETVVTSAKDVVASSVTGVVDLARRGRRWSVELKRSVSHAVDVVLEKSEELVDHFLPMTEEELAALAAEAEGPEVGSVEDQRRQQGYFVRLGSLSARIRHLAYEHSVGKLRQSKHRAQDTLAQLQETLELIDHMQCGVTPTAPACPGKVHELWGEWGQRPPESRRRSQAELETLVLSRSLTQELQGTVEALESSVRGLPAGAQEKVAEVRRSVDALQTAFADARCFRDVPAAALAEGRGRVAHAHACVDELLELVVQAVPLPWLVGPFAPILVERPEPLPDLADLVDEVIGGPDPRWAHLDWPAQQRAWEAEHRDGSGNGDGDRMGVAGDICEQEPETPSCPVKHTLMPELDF
# Target sequence (Q8WTS1 whole entry, looked up): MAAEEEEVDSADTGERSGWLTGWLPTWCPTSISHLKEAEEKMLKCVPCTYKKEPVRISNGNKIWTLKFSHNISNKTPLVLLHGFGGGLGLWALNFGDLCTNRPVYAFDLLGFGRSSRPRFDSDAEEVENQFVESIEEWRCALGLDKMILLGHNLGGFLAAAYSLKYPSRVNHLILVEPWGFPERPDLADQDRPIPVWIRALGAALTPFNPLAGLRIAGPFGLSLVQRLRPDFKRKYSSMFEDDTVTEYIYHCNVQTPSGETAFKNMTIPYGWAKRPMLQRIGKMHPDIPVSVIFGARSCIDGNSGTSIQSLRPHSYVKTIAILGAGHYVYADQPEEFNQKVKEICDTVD
# An asterisk follows results filed as active; ? = inconclusive; · = no result shown. This is a sample that favours compounds with a hit; in the whole collection about 3% have one here.
SMILES,PAX8 inh HTS,Shn3 inh set2,EWS-Fli block,TRPM1 prom inh,Peg3 prom inh,ABHD5 PLIN5 PPI
Cc1ccc(OCCn2c(C)nc3ccccc32)cc1,8.2,41.4,-1.5,-9.0,9.0,-0.6
O=C(C[C@H]1CC[C@@H]2[C@H](COC[C@@H](O)CN2C(=O)c2ccccc2)O1)NCc1cccc(F)c1,-4.4,·,-2.1,·,·,·
CN(C)C(=O)c1ccc(-c2ccc3c(c2)[C@H]2[C@H](CCN2C(=O)c2cnccn2)[C@H](CO)N3)cc1,0.6,·,-3.4,·,·,·
O=C1C=CC(=O)c2c(O)c(N3CCN(CCOCCO)CC3)c(Br)c(O)c21,97.4*,92.9*,?,96.6*,53.5*,-2.3
COc1ccc(NC(=O)Nc2ccc3c(c2)C(=O)N([C@@H](C)CO)C[C@H](C)[C@@H](CN(C)Cc2ccc(C(=O)O)cc2)OCCCC[C@H](C)O3)cc1,-12.2,·,3.4,·,·,·
O=C(C[C@@H]1CC[C@@H]2[C@H](COC[C@H](O)CN2S(=O)(=O)c2ccccc2Cl)O1)N1CCC(Cc2ccccc2)CC1,78.5*,·,10.6,·,·,·
C=CS(=O)(=O)c1c2cc(OC)ccc2nc2ccc(OC)cc12,45.8,2.8,-30.9,40.4,98.0*,15.1
COc1ccc(NC(=O)c2oc3ccc(S(=O)(=O)N4CCC5(CC4)OCCO5)cc3c2C)cc1,·,73.8,·,42.6,69.5*,3.0
COc1cc([N+](=O)[O-])ccc1-c1ccc(/C=C2\C(=O)ON=C2c2ccccc2)o1,-27.7,36.4,37.9,89.6*,103.4*,5.9
CCN1/C(=C/c2ccc3cc(C)ccc3[n+]2CC)Sc2ccccc21,93.3*,84.4,48.5,101.3*,104.3*,22.9*
CCOc1ccc(S(=O)(=O)N2CCN(C(=O)c3cc([N+](=O)[O-])ccc3N3CCOCC3)CC2)cc1,9.3,-2.4,4.5,-8.1,3.0,-4.8
Cc1cnn(C(=O)c2cc(-c3ccccn3)nc3ccc(Cl)cc23)c1,10.3,-10.6,13.1,21.8,3.9,0.7
CC(C)(C)CC(C)(C)c1ccc(OCCOCC[N+](C)(C)Cc2ccccc2)cc1,77.9*,87.7*,25.0,78.5*,98.9*,7.2
CCOC(=O)c1ccc2ncc(C(=O)OCC)c(Nc3ccc(N4CCOCC4)cc3)c2c1,9.3,23.9,-5.9,12.1,88.1*,7.0
COc1cc(/C=C2\SC(=Nc3ccccc3)N(CCc3c[nH]c4ccccc34)C2=O)ccc1OC(C)C(=O)O (stereo not given),·,-23.8,·,6.3,3.0,-1.9
CCN(CC)C(=O)C1CCN(S(=O)(=O)c2ccc3oc4ccccc4c3c2)CC1,·,85.8*,14.2,26.4,15.2,4.4
COc1ccc(C(CCN2CCCCC2)c2c(OC)cc(OC)c3c(-c4ccccc4)cc(=O)oc23)cc1 (stereo not given),13.3,12.1,7.3,6.0,96.5*,17.0
C[C@@H]1CN([C@H](C)CO)S(=O)(=O)c2ccc(-c3cncnc3)cc2O[C@H]1CN(C)C(=O)CC1CC1,·,·,-7.1,·,·,·
N#C[C@@H]1[C@H](c2ccc(-c3ccccc3F)cc2)[C@H](CO)N1C(=O)C1CC1,-6.2,·,1.3,·,·,·
COC(=O)C1=CN(c2ccc(F)cc2)C(N)=C(C#N)C1c1cccc(F)c1 (stereo not given),17.6,·,24.2,·,·,-6.9
Cc1nc2ccc(Cl)cc2c(-c2ccccc2)c1C(=O)N(C)C,15.1,0.7,11.9,-6.7,20.6,8.2
Cc1noc2ncnc(Oc3ccc4ccccc4c3)c12,·,-0.3,·,1.7,-26.7,2.6
CC1CCN(Cc2c(C(=O)N/N=C/c3cc(Cl)ccc3O)nnn2-c2nonc2N)CC1,5.3,90.1*,19.2,35.4,75.9*,-2.3
C[C@@H]1CN([C@@H](C)CO)C(=O)c2cc(NS(=O)(=O)c3ccc(Cl)cc3)ccc2O[C@@H](C)CCCCO[C@H]1CN(C)S(=O)(=O)c1ccc(Cl)cc1,-4.1,·,1.3,·,·,·
C[C@@H]1CN([C@@H](C)CO)C(=O)Cc2cc(NC(=O)Nc3ccc(C(F)(F)F)cc3)ccc2O[C@H]1CN(C)Cc1ccncc1,39.8,·,·,·,·,·
SMILES,PAX8 inh HTS,Shn3 inh set2,EWS-Fli block,TRPM1 prom inh,Peg3 prom inh,ABHD5 PLIN5 PPI
O=C(COc1ccccc1)NNC(=S)NC(=O)c1ccccc1,-0.3,-15.2,12.3,-11.0,-3.4,-0.3
C[C@@H]1CCCCO[C@H](CN(C)Cc2ccccc2)[C@@H](C)CN([C@@H](C)CO)C(=O)c2cc(NS(=O)(=O)c3ccc(Cl)cc3)ccc2O1,74.8*,·,7.0,·,·,·
C[n+]1ccc(/C=C/c2c[nH]c3ccc(F)cc23)cc1,70.4*,-3.6,28.3,18.9,10.0,0.0
O=C(c1ccc2c(c1)OCCO2)C1CCN(S(=O)(=O)c2ccc(F)cc2)CC1,·,28.3,·,1.7,55.0*,-1.8
COCCNC(=O)[C@@H]1[C@@H](CO)[C@@H]2Cn3c(ccc(C4=CCCCC4)c3=O)[C@H]1N2C(=O)C1CCC1,-4.2,·,-1.8,·,·,·
COc1cc([N+](=O)[O-])ccc1-c1ccc(/C=N\n2cnnc2)o1,9.2,6.2,5.1,9.4,11.9,2.6
Cc1cccc(-n2ncc3c(N(CCO)CCO)ncnc32)c1,-103.5,0.3,-91.5,-57.4,-215.0,-2.6
Cc1cccc2c(N)c3c(nc12)CCCC3 (tested in a mixture with another compound),-14.6,49.1,-0.6,3.6,12.2,5.4
CCOc1ccc2nc(C)cc(Nc3ccc4c(c3)OCCO4)c2c1,1.5,17.5,·,32.3,87.6*,8.2
Cc1ccc(NC(=O)C[C@H]2CC[C@H]3[C@@H](COc4ccc(NC(=O)C5CCC5)cc4C(=O)N3C)O2)cc1,-4.6,·,3.5,·,·,·
C[C@@H]1CCCCO[C@@H](CN(C)Cc2ccc(Cl)c(Cl)c2)[C@@H](C)CN([C@@H](C)CO)C(=O)c2cc(NC(=O)c3ccccc3)ccc2O1,66.5*,·,8.8,·,·,·
Brc1ccc(-n2cc(-c3ccccc3)c3c(NN4CCOCC4)ncnc32)cc1,95.3*,-15.9,9.2,-12.0,-29.1,-0.2
Fc1cccc(C[n+]2csc3ccccc32)c1,·,-25.6,·,-7.3,-4.7,35.5*
CC(C)(C)c1nnc(N/N=C/c2ccccc2O)n(N)c1=O,33.7,89.5*,·,42.9,37.9,-6.6
CO[C@H](CN(C)S(=O)(=O)c1ccc(C)cc1)[C@H](C)CN(C(=O)Nc1ccccc1F)[C@@H](C)CO,·,·,-15.3,·,·,·
CCCNC(=O)N[C@H]1CC[C@H](CCn2cc(C3CCCCC3)nn2)O[C@H]1CO,-10.9,·,1.4,·,·,·
Cc1noc(C)c1S(=O)(=O)Nc1cccc2c1O[C@@H](CN(C)S(=O)(=O)c1cccs1)[C@@H](C)CN([C@@H](C)CO)C2=O,·,·,2.5,·,·,·
CCOC(=O)c1c2c3c(cccc3n(C)c1=O)C(=O)c1ccccc1-2,7.8,1.1,2.8,-11.7,36.5,11.6
COc1cc(/C=C2\SC(=S)N(CCC(=O)N3CCN(C)CC3)C2=O)cc(OC)c1OC,43.8,-91.9,-10.4,-0.4,16.8,-4.1
COc1ccccc1S(=O)(=O)N1CC[C@@H]2[C@@H](CO)Nc3ccc(-c4ccc(F)cc4)cc3[C@@H]21,71.3*,·,43.6,·,·,·
CCN(CC)C(=O)c1ccc2c3c(cccc13)C(=O)N(CCc1ccc(OC)c(OC)c1)C2=O,·,23.8,·,25.9,59.9*,2.0
Cc1ccc2c(c1)[C@H]1[C@H](CO2)[C@H](c2ccccc2)[C@]2(C)C(=O)Nc3ccccc3C(=O)N12,45.0,0.8,56.6*,20.2,27.9,-9.9
COc1cccc(NC(=O)C[C@H]2CC[C@@H]3[C@@H](COc4ccc(NC(=O)C5CCC5)cc4C(=O)N3C)O2)c1,-3.2,·,-1.1,·,·,·

# Screening results (PubChem)
